DT40 TDP1 CPT – qHTS for Inhibitors of human tyrosyl-DNA phosphodiesterase 1 (TDP1): qHTS in cells in presence of CPT; chicken DT40 Tdp1-/-;hTDP1 cells + 20 nM CPT, ATP luminescence, 48 h; Potency, µM (top dose mostly 46.2 µM), inactives show top-dose activity change, negative = growth inhibition, most hits filed as inhibitors; hit rate 12% among 420,000; further: potency means the concentration at half of the fitted maximal effect; on the % scale 0 is the no-effect control and ±100 the full control effect; nearly all actives have a fitted effect of over 55% in size
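Cell growth measured by CellTiter-Glo luminescence after a minimum 48 h, 37 C compound exposure with 20 nM CPT in Tdp1-knockout DT40 cells stably expressing hTDP1, seeded 400/well; qHTS titration format.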
TDP1 cell noCPT – qHTS for Inhibitors of human tyrosyl-DNA phosphodiesterase 1 (TDP1): qHTS in cells in absence of CPT | hit rate 15% among 420,000 | AID 686978, 2013 | DT40 Tdp1-/- hTDP1 cells, no CPT, ATP luminescence, 48 h | Potency, µM (titrated, usually from 46.2 µM), inactives show at the highest dose activity change, negative = growth inhibition, actives largely listed as inhibitors; further: potency means the concentration at half of the fitted maximal effect; on the % scale 0 is the no-effect control and ±100 the full control effect; nearly all actives have a fitted effect of over 55% in size
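DT40 Tdp1-/-;hTDP1 cells, no CPT (DMSO vehicle only), 400 cells/well; compounds pin-transferred; ≥48 hr, 37 °C; CellTiter-Glo 30 min RT dark, luminescence read.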
TDP1 inh – qHTS Assay for Inhibitors of Tyrosyl-DNA Phosphodiesterase (TDP1) | Tyrosyl-DNA phosphodiesterase 1 (Homo sapiens), Q9NUW8 | recombinant TDP1, AlphaScreen DNA substrate cleavage | Potency, µM (highest dose often 130 µM), for the others: at the top dose activity change, negative = inhibition, most hits filed as inhibitors | hit rate 0.28% among 350,000; further: potency means the concentration at half of the fitted maximal effect; on the % scale 0 is the no-effect control and ±100 the full control effect; nearly all actives have a fitted effect of over 40% in size
Target sequence (Q9NUW8 whole entry, looked up): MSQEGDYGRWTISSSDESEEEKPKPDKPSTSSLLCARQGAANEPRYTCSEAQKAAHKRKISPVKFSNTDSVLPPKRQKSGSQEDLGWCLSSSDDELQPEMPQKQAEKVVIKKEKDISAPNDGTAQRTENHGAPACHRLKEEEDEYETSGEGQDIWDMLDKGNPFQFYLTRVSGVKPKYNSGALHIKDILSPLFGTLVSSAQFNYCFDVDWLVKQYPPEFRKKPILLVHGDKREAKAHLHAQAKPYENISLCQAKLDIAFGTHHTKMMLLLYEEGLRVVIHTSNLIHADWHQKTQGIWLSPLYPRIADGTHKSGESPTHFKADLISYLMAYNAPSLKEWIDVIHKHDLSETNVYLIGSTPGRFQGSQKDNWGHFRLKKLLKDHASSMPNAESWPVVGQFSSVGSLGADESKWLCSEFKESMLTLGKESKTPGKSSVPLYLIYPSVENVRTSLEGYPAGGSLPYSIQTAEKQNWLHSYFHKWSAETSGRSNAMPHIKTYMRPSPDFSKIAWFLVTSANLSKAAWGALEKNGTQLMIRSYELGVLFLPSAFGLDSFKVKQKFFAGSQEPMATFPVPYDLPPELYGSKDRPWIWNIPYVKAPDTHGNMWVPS
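Recombinant E. coli-expressed Tdp1 (1 nM) preincubated with compound 15 min at RT, then 5'-biotin/3'-phosphotyrosine-FITC DNA substrate (15 nM) added for 5 min. AlphaScreen beads (10 ug/ml) added, 10 min RT; tyrosine-FITC cleavage read as signal loss.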
IL1B secr inh – qHTS for Inhibitors of Inflammasome Signaling: IL-1-beta AlphaLISA Primary Screen; THP-1 LPS/ATP IL-1B secretion, AlphaLISA, 16 h; hits give low values; activity change, % at 57.5 µM; hit rate 4.7% among 360,000; in the data active means activity change below about -50%; inconclusive means mostly about -30% to -49%; further: on the % scale 0 is the no-effect control and ±100 the full control effect
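Secreted IL-1B measured by AlphaLISA bead assay after 16 h compound exposure of THP-1 cells; compounds (final up to 57.5 uM) added 1 h before LPS (250 ng/mL) and ATP (1.25 mM) stimulation; lower signal means less secretion.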
TGFb SMAD3 inh – qHTS for Inhibitors of TGF-b | Potency, µM (titrated, usually from 46.1 µM), inactives show at the highest dose activity, negative = inhibition, most hits filed as inhibitors | HepG2 CAGA-GFP TGF-b/SMAD3 reporter, GFP fluorescence, 18 h; TGF-beta stimulated, 500 pg/mL final | hit rate 1.2% among 410,000; further: potency means the concentration at half of the fitted maximal effect; on the % scale 0 is the no-effect control and ±100 the full control effect; nearly all actives have a fitted effect of over 65% in size
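First, reporter cells (HEPG2 CAGA-GFP) rested 2 h at 37 degrees C. Next, compounds were pinned in and TGF-beta added to 500 pg/mL final. After 18 h, GFP was imaged per cell and summed per well.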
HepG2 viability – qHTS for Inhibitors of TGF-b: Cytotox Counterscreen; hit rate 0.76% among 410,000; HepG2 CAGA-GFP viability, ATP luminescence, 18 h; Potency, µM (titrated, usually from 46.1 µM), for inactives: top-dose activity change, negative = cytotoxicity, hits mostly cytotoxic; AID 588856, 2011; further: potency means the concentration at half of the fitted maximal effect
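CellTiter-Glo luminescence gave cytotoxicity after 18 hours at 37 degrees C. The cells were HepG2 CAGA-GFP in 1% FBS DMEM, stimulated with 500 pg/mL TGF-beta after compound addition. %Activity was normalised to no-cell wells (complete cell-killing) and DMSO (no toxicity), and curves were fitted and classified.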
An asterisk follows results filed as active; [ ] = remark or other dose. Hits are enriched below; roughly 19% of the tested compounds scored in any of these assays. Unless noted, the call rests on the fitted dose curve; in most records, active means well fitted curve in the direction sought with a large enough effect; inconclusive means small, poorly fitted or top-dose-only effect, or another doubt; inactive means no such curve, though single readings can be large; an effect the other way counts as inactive or inconclusive.

Screening O=C(COc1ccccc1[N+](=O)[O-])Nc1cccc(Cl)c1N1CCOCC1 returned DT40 TDP1 CPT 16µM*, TDP1 cell noCPT 15µM*, TDP1 inh 4%, IL1B secr inh 14, TGFb SMAD3 inh inconclusive and HepG2 viability 1%.
`c1ccc(Sc2cccc3ccccc23)c(CNC2=NCCN2)c1` gave DT40 TDP1 CPT 13µM*, TDP1 cell noCPT 12µM*, TDP1 inh 6%, IL1B secr inh inconclusive, TGFb SMAD3 inh -9% and HepG2 viability -29%.
`O=C(Nc1ccc(F)cc1)N[C@@H]1CC[C@@H](CCn2cc(-c3ccc(F)cc3)nn2)O[C@@H]1CO` gave DT40 TDP1 CPT inconclusive, TDP1 cell noCPT -4% and IL1B secr inh 23.
O=S1(=O)CCO[C@H]2CCCC[C@@H]2N1Cc1ccc(Cl)cc1 was read as DT40 TDP1 CPT inconclusive, TDP1 cell noCPT 20µM*, TGFb SMAD3 inh -24% and HepG2 viability -20%.
For c1ccc(-c2nc(-c3cnc4ccccc4n3)cs2)cc1 the results were DT40 TDP1 CPT -41%, TDP1 cell noCPT -19%, TGFb SMAD3 inh 16% and HepG2 viability -2%.
Cc1nn(-c2ccc(N3CCCCC3)nn2)c(C)c1CCC(=O)NCc1ccccc1 was read as DT40 TDP1 CPT inconclusive, TDP1 cell noCPT inconclusive, TDP1 inh 6%, TGFb SMAD3 inh inconclusive and HepG2 viability 2%.
Screening COc1ccc(C2c3ccc4ccccc4c3Oc3ncn(Cc4ccco4)c(=N)c32)cc1OC (configuration not stated) returned DT40 TDP1 CPT 23µM*, TDP1 cell noCPT 16µM*, TDP1 inh 8%, IL1B secr inh inconclusive, TGFb SMAD3 inh 2% and HepG2 viability 12%.
For Clc1cccc(Cl)c1CON/C=N/c1ncnc2sccc12 the results were DT40 TDP1 CPT 23µM*, TDP1 cell noCPT 16µM*, TDP1 inh 0%, IL1B secr inh 17, TGFb SMAD3 inh 3% and HepG2 viability 1%.
For CC(=O)c1cccc(NC(=O)N2CCCc3ccccc32)c1 the results were DT40 TDP1 CPT 1%, TDP1 cell noCPT -9%, TDP1 inh 7%, IL1B secr inh 14, TGFb SMAD3 inh 9% and HepG2 viability -13%.
COc1ccc(-n2c(=O)c(C)nc3cnc(Oc4ccccc4)nc32)cc1 was read as DT40 TDP1 CPT -20% and TDP1 cell noCPT inconclusive.
CCc1ccc2c(CC(=O)Nc3cccc(S(=O)(=O)N4CCOCC4)c3)coc2c1 was read as DT40 TDP1 CPT -10%, TDP1 cell noCPT inconclusive, TDP1 inh 2%, IL1B secr inh -17, TGFb SMAD3 inh inconclusive and HepG2 viability -15%.
`CSc1ccc(C(=O)C2CCCN(Cc3cccc4nccnc34)C2)cc1` (configuration not stated) gave DT40 TDP1 CPT 15µM*, TDP1 cell noCPT inconclusive, IL1B secr inh -20, TGFb SMAD3 inh -12% and HepG2 viability -14%.
CCCNc1nc(C#N)nc(Nc2ccccc2)n1 was read as TDP1 inh 6%.
`CCOP(=O)(c1ccccc1)c1nc(-c2ccccc2C)oc1N1CCCCC1` (configuration not stated) gave DT40 TDP1 CPT 13µM*, TDP1 cell noCPT 13µM*, TDP1 inh 10%, IL1B secr inh inconclusive, TGFb SMAD3 inh inconclusive and HepG2 viability -114%.
Screening COc1ccc(C2C(C(=O)c3ccccc3)N3c4ccccc4C=CC3C2[N+](=O)[O-])cc1 (configuration not stated) returned DT40 TDP1 CPT 7.3µM*, TDP1 cell noCPT 10µM*, TDP1 inh 7%, IL1B secr inh -21, TGFb SMAD3 inh 84% and HepG2 viability -30%.
For O=C(NCC1CCCO1)c1ccc([N+](=O)[O-])o1 (configuration not stated) the results were DT40 TDP1 CPT inconclusive, TDP1 cell noCPT -8%, TDP1 inh 4%, IL1B secr inh inconclusive, TGFb SMAD3 inh 13µM* and HepG2 viability -30%.
Cc1ccc(OCc2nc(-c3ccc(C(=O)NCc4ccc(OC(C)C)cc4)cc3)oc2C)cc1 was read as DT40 TDP1 CPT inconclusive, TDP1 cell noCPT 21µM*, TDP1 inh 3%, TGFb SMAD3 inh -9% and HepG2 viability 2%.
Screening Cc1ccc(-c2nnc(SCC(=O)NC3CCCc4ccccc43)n2N)cc1 (configuration not stated) returned DT40 TDP1 CPT inconclusive, TDP1 cell noCPT inconclusive, TDP1 inh 5%, IL1B secr inh 4, TGFb SMAD3 inh 0% and HepG2 viability -1%.
`Cc1ccn2c(c1)nc(=O)c1cc(S(=O)(=O)N3CCCCC3)c(Cl)cc12` gave TDP1 inh -2%, TGFb SMAD3 inh 3% and HepG2 viability -5%.
Cc1cccc(-n2c(C)nnc2SCC(=O)NC(C)c2ccco2)c1 (configuration not stated) was read as DT40 TDP1 CPT -19%, TDP1 cell noCPT -14%, TGFb SMAD3 inh 3% and HepG2 viability -41%.
For CCCCN1CCCc2cc(CN(CCCN3CCOCC3)C(=O)Nc3ccc(CC)cc3)ccc21 the results were DT40 TDP1 CPT inconclusive, TDP1 cell noCPT 21µM*, TDP1 inh 2%, TGFb SMAD3 inh 18% and HepG2 viability 3%.
O=[N+]([O-])c1ccc(Cl)c(S(=O)(=O)/N=C(/Sc2ccc(Br)cc2)c2ccccc2)c1 was read as DT40 TDP1 CPT 6.3µM*, TDP1 cell noCPT 2.8µM*, TDP1 inh -19%, TGFb SMAD3 inh 10% and HepG2 viability 8%.
For CCC(C)Sc1nc2c(c(=O)[nH]c(=O)n2C)n1C (configuration not stated) the results were DT40 TDP1 CPT -2%, TDP1 cell noCPT -17%, TDP1 inh 3%, IL1B secr inh 15, TGFb SMAD3 inh -5% and HepG2 viability -10%.
Screening CN(C)c1ccc(Nc2nc3ccccc3n3nnnc23)cc1 returned DT40 TDP1 CPT inconclusive, TDP1 cell noCPT 23µM*, TDP1 inh 12%, TGFb SMAD3 inh inconclusive and HepG2 viability -24%.
CCCCN1C(=O)/C(=C/C=C2\N(C)c3ccccc3C2(C)C)SC1=S was read as TDP1 inh 5%.

From PubChem
